Results published in PubChem BioAssay AID1460 (National Center for Advancing Translational Sciences (NCATS), 2008).
Several values for one entry are separate records, joined by “and”; a condition that tells them apart may be missing. Equal values may be shown once. In all, about 270,000 compounds went through this assay and about 5,800 (2.1%) were called active. Where a call stands in place of a potency, no number is given. Not shown: some 16% with an inconclusive outcome. The call rests on the fitted dose curve; in most records, active means well fitted inhibition curve with a large enough effect; inconclusive means small, poorly fitted or top-dose-only effect; inactive means flat fitted curve, though single readings scatter. The full list was thinned out, with actives kept by preference.

biological target: Microtubule-associated protein tau (Homo sapiens) (UniProt P10636); assay: qHTS for Inhibitors of Tau Fibril Formation, Thioflavin T Binding; details: recombinant tau K18 P301L, heparin-induced fibrillization, ThT fluorescence; series mostly up to 57.4 µM; further: nearly all actives have a fitted effect of over 55% in size
In short: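 Using a mix of unlabeled (15 uM) and Alexa 594-labeled (0.24 uM) tau K18 P301L, heparin-triggered fibrillization over 6 hr at 37 C was scored by ThT fluorescence.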
Potency means the concentration at half of the fitted maximal effect.

Sequence of Microtubule-associated protein tau (Homo sapiens) (P10636 561-689 P618L limits assumed): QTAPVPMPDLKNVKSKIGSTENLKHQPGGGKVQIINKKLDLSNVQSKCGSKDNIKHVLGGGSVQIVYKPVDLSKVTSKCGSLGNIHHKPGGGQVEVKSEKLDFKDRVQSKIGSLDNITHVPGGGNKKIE

Structure (SMILES)	Potency
COc1ccc(Cc2nc3ccc(C(=O)NCc4ccccc4Cl)cc3o2)cc1	inactive
O=C(NC(=S)Nc1ccc(S(=O)(=O)Nc2ncccn2)cc1)c1cccc(Br)c1	inactive
COc1ccccc1CNC(=O)Cn1nc(C)c2nn(-c3ccc(Cl)cc3)c(C)c2c1=O	inactive
COc1cc(CN(C(=O)c2ccccc2Br)c2ccccn2)cc(OC)c1OC	inactive
CCOC(=O)C1CCN(C(c2ccc(F)cc2)c2sc3nc(-c4ccco4)nn3c2O)CC1 (configuration not stated)	inactive
CNC(=O)CN1C(=O)c2cccnc2Sc2ccccc21	inactive
O=C1C(Cl)=C(N2CCOCC2)C(=O)N1c1ccccc1	12.6 µM (active)
CC(=O)Nc1ccc(-c2csc(NC=C3C(=O)OC(C)(C)OC3=O)n2)cc1	inactive
CCn1cc(C(=O)OCC(=O)Nc2cc(C)cc(C)c2)c(=O)c2ccc(C)nc21	inactive
COC(=O)c1[nH]c2ccccc2c1NS(=O)(=O)c1ccc(OC)cc1OC	inactive
COc1ccc(CCNC(=O)c2nn(C)c3c2CSc2ccccc2-3)cc1OC	inactive
O=C(CSc1nc(=O)[nH]c2c1CCCC2)Nc1cc(C(F)(F)F)ccc1Cl	inactive
CCCS(=O)(=O)N1CCC(n2c(C(F)(F)F)nc3cccnc32)CC1	inactive
Cn1c(=O)sc2cc(NS(=O)(=O)c3ccc(C(C)(C)C)cc3)ccc21	inactive
Cc1ccc(/C=C(\C#N)C(=O)Nc2cccc3ncccc23)o1	14.1 µM (active)
CCS(=O)(=O)N1CCc2cc(C(=O)NCc3ccc(C)cc3)ccc21	inactive
C=CC(C1=CC(=O)C=CC1=O)c1ccc(O)cc1 (configuration not stated)	28.2 µM (active)
CC(=O)c1cc(C#N)c(SCC(=O)Nc2nccs2)nc1C	7.08 µM (active)
O=C(Cn1c[n+](CC(=O)c2ccc([N+](=O)[O-])cc2)cn1)c1ccc([N+](=O)[O-])cc1	12.6 µM (active) and 20 µM (active)
CCOc1cc(C2C(C(=O)Nc3ccc(OC)cc3)=C(C)Nc3nc(SC)nn32)ccc1O (configuration not stated)	inactive
CCCOc1ccc(-c2cccc(NS(=O)(=O)c3ccccc3)c2)nn1	inactive
CCc1nnc(NC(=O)c2nc3nccc(C)n3n2)s1	inactive
CCOC(=O)c1cc(Sc2ccccc2N)cc(C(=O)OCC)n1	inactive
COc1ccc(C(=O)Cc2cnn(-c3ccccc3)c2)c(O)c1	inactive
COc1ccc2cc1Oc1ccc(cc1)C[C@H]1c3cc(c(OC)cc3CCN1C)Oc1c(O)c(OC)cc3c1[C@H](C2)N(C)CC3	inactive

Structure (SMILES)	Potency
Cc1cc2nn(-c3ccc(Cl)cc3)nc2cc1NC(=O)C(C)C	inactive
CCCS(=O)(=O)N1CCCC(C(=O)NCc2ccco2)C1 (configuration not stated)	inactive
O=C(C1CCC(Cn2c(=O)c3sccc3n(Cc3ccccc3F)c2=O)CC1)N1CCCCC1 (configuration not stated)	inactive
COc1ccccc1N1CCN(C(=O)C2CCN(S(=O)(=O)c3c(C)noc3/C=C/c3ccc(C)cc3)CC2)CC1	inactive
O=C(CCl)NNc1cccc(Cl)n1	14.1 µM (active)
Cc1cc(C(=O)COC(=O)C2CC2)c(C)n1-c1ccc(F)cc1	inactive
COc1ccc(-c2csc(NC(=O)CCCc3cccs3)n2)cc1	inactive
COc1cc(/C=N\Nc2ccc([N+](=O)[O-])cn2)ccc1OCC(=O)O	12.6 µM (active)
COc1cc(NC(=O)CSc2nc3nc(C)c(Cc4ccc(C)cc4)c(C)n3n2)cc(OC)c1OC	inactive
Cc1ccc(C(=O)Nc2nnc(-c3cccs3)s2)cc1C	inactive
COc1cc(/C=N\Nc2nc(-c3cccs3)c(NC(C)=O)s2)ccc1O	15.8 µM (active)
Cc1nn(-c2ccc(N3CCCCC3)nn2)c(C)c1CCC(=O)NCc1ccccc1F	inactive
CNC(=O)c1c(NC(NC(=O)c2ccco2)C(=O)c2ccc(Cl)cc2)sc2c1CCCC2 (configuration not stated)	25.1 µM (active)
Cc1ccc(Nc2c3c(nc4ccccc24)CCC3)cc1	inactive
Cc1ccc2nc(/C(C#N)=C/c3ccc(-c4ccc(C(=O)OC(C)C)cc4)o3)[nH]c2c1	inactive
c1ccc(-n2nnnc2N2CCOCC2)cc1	inactive
CCOc1ccc2cc(C#N)c(SCC(=O)OC)nc2c1	3.16 µM (active)
Cc1ccc(NS(=O)(=O)c2ccc(C)c(NC(=O)COc3ccc4ccccc4c3)c2)c(C)c1	inactive
Cc1oc2ncn(CC(C)C)c(=O)c2c1C(=O)N1CCN(c2ccccc2F)CC1	inactive
O=C(CSc1nnc(-c2ccncc2)n1-c1ccccc1)Nc1ccc(Cl)c(Cl)c1	inactive
CCN(CC)C(=O)C(=O)Nc1cccc(Br)c1	inactive
Cc1cc(Nc2ccccc2)nc(N)n1	inactive
CCc1ccc(Sc2cc(C(=O)NCCCOC(C)C)c3ccccc3n2)cc1	inactive
COc1ccccc1OCCNC(=O)c1cc([N+](=O)[O-])cc([N+](=O)[O-])c1	inactive
Cc1n[nH]c(=O)nc1N/N=C/c1cccs1	inactive

Structure (SMILES)	Potency
CCOC(=O)C1=NOC(Cn2cc(C(C)=O)c(=O)[nH]c2=O)C1 (configuration not stated)	inactive
CCOCCCNC(=O)c1cc2c(=O)n3ccccc3nc2s1	inactive
CCOc1cc(C2C(C(=O)OC)=C(C)NC3=C2C(=O)c2ccccc23)ccc1O (configuration not stated)	14.1 µM (active)
CCCCN(CC)CCCNC(=O)Cn1ncc2c([nH]c3ccc(C)cc32)c1=O	inactive
CCOc1cccc(CNC(=O)c2ccc(N3CCCC3)c(NC(=O)Nc3ccccc3CC)c2)c1	inactive
COc1ccc(OC)c(CNC(=O)c2c3c(nc4ccccc24)C(=O)N(C2CCCCC2)C3)c1	inactive
Cc1c(N=Nc2ccc(N(C)C)cc2)c(=O)n(-c2ccccc2)n1C	15.8 µM (active)
O=[N+]([O-])c1ccc(N2CCN(S(=O)(=O)c3ccc4ccccc4c3)CC2)cc1NCc1ccco1	inactive
Brc1ccc(CSc2ccc(-c3ccco3)nn2)cc1	inactive
CCCn1c2ccccc2c2cnn(CC(=O)NCCCN3CCCCC3CC)c(=O)c21 (configuration not stated)	inactive
Oc1cc(O)c2c(c1)OC(c1ccc(O)c(O)c1)C(O)C2 (configuration not stated)	14.1 µM (active)
CCN(Cc1ccccc1)C(=O)c1cn(-c2cccc(OC)c2)c(=O)c2ccccc12	inactive
O=C(CSc1ccc(/C=N/NC(=O)c2cccc(F)c2)o1)Nc1ccccc1	inactive
NS(=O)(=O)c1ccc2nc(NC(=O)COc3ccccc3)sc2c1	inactive
COc1cccc(CNC(=O)C2CCN(S(=O)(=O)c3ccc4c(ccn4C)c3)CC2)c1	inactive
O=C(NC1CC1)c1ccc2c(c1)NC(=O)c1ccccc1S2	inactive
O=C(NCc1ccccc1Cl)C1CCN(c2ncnc3c2nc2n3CCCCC2)CC1	inactive
CC(c1ccco1)N(C(=O)COc1ccccc1[N+](=O)[O-])c1ccccn1 (configuration not stated)	inactive
Cc1ccc(NC(=O)c2oc3ccccc3c2NC(=O)Cc2cccs2)cc1	inactive
COC(=O)c1ccc(NC(=O)c2cc(S(=O)(=O)N3CCC(C)CC3)cn2C)cc1	inactive
Cc1ccc2c(=O)c(C(=O)c3ccc(Cl)cc3)cn(CC(=O)NC3CCCCC3)c2n1	inactive
Cc1cc(C)cc(NS(=O)(=O)c2cc3c(cc2C)NC(=O)CO3)c1	inactive
COc1cc(/C=N\NC(=O)CNC(=O)c2cccc([N+](=O)[O-])c2)ccc1O	inactive
Oc1c(C(c2ccccc2Cl)N2CCOCC2)sc2nc(-c3ccco3)nn12 (configuration not stated)	inactive
O=C(CCc1ccccc1)NCc1ccc2c(c1)CCN2C(=O)c1ccccc1	inactive

Structure (SMILES)	Potency
O=C(NCc1cccnc1)C(=O)Nc1nc(-c2ccccc2)cs1	inactive
CC(=O)Nc1cccc(NC(=O)CSc2cn(CC(=O)N3CCCC3)c3ccccc23)c1	inactive
Cc1ccc(C(=O)N2CCc3cc(CNC(=O)c4ccc(Br)cc4)ccc32)cc1	inactive
CCCc1nn2c(=O)cc(COC(=O)c3ccc(NC(=O)C(C)Oc4ccccc4)cc3)nc2s1 (configuration not stated)	inactive
CCN(CC)c1ccc2oc(=O)c(C)nc2c1	7.94 µM (active)
Cc1ccc(N2C(=O)S/C(=C/c3cn(C)c4ccccc34)C2=O)cc1	inactive
C/C(=C\c1ccccc1)C1NC(=O)c2c(sc3c2CCCC3)N1 (configuration not stated)	3.55 µM (active)
S=C(c1ccc(-c2ccccc2)o1)N1CCCCC1	15.8 µM (active)
Nc1ccccc1Sc1ccc(C(F)(F)F)cc1[N+](=O)[O-]	inactive
COC(=O)c1ccc(C(=O)OC)c(NC(=S)N2CCCCC2)c1	inactive
O=C(NC(=S)Nc1cccc2c(O)cccc12)c1cccc(Br)c1	12.6 µM (active)
CNc1ccc(-c2nc(-c3ccccc3C)no2)cc1[N+](=O)[O-]	inactive
COc1ccccc1CNC(=O)c1ccccc1NC(=O)c1nsc2ccccc12	inactive
COc1cc(C(=O)NCCc2csc3nc(-c4ccccc4C)nn23)cc(OC)c1OC	inactive
COCC(=O)N=Nc1c(O)[nH]c2ccccc12	inactive
COc1ccccc1CNC(=O)c1ccc(-n2c(C)cc3c2CCCC3)cc1	inactive
COC(=O)C1=C(C)N(C(C)c2ccccc2)C(=O)/C1=C\c1ccco1 (configuration not stated)	22.4 µM (active)
C=CC[n+]1c(-c2ccc(C)cc2)csc1NNC(=O)Nc1ccccc1	15.8 µM (active)
COc1cc(C2C(C(=O)OCCC#N)=C(C)NC3=C2S(=O)(=O)c2ccccc23)cc(OC)c1OC (configuration not stated)	inactive
O=C(Nc1ccc2nc(SCC(=O)N3CCCc4ccccc43)sc2c1)c1ccc(Cl)cc1	inactive
Cc1cc(/C=N/NC(=O)c2cccnc2)c(C)n1CC(C)C	inactive
CCc1ccccc1NC(=O)Cn1c(=O)n(-c2cccc(C)c2)c(=O)c2c1c1cc(OC)ccc1n2C	inactive
